# In PubChem BioAssay (NCI):
# The panel holds about 83,000 compounds, 20% with a hit somewhere; the sample as a whole holds those more often.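 Activity criterion: percent growth below 10, measured after cells in 96-well plates were exposed to a single compound concentration for 48 hours.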 A number with no mark means an inactive call. Activity calls are given as the source filed them.
# Assays:
# Assay in all cases: NCI-60 one-dose screen, 48 h (100 = growth as untreated, 0 = no growth, -100 = all killed)
# Conditions in all cases: 10 µM unless noted
# [1] = test system: NCI-H23 lung
# [2] = test system: NCI-H226 lung
# [3] = test system: NCI-H322M lung
# [4] = test system: HOP-62 NSCLC
# [5] = test system: NCI-H460 lung
# [6] = test system: HOP-92 NSCLC
# [7] = test system: NCI-H522 lung
# [8] = test system: A549/ATCC NSCLC
# [9] = test system: 786-0 renal
# [10] = test system: COLO 205 colon
Compound,growth [1] [%],growth [2],growth [3],growth [4] [%],growth [5] [%],growth [6],growth [7],growth [8] [%],growth [9] [%],growth [10]
CCN(CC)c1ccc(C2=NN(C(C)=O)C(c3cc(OC)c(OC)c(OC)c3)C2)cc1 (stereo not given),23.5,9.31% (active),-3.75% (active),40.7,13.4,20.6%,-46.3% (active),17.1,24,-4.4% (active)
O=C(COc1ccc(/C=C2\Cc3ccc(Cl)cc3C2=O)cc1)Nc1nc2ccccc2s1,95.5,101%,134%,98.2,103,97%,96.7%,99.5,103,116%
CCCCCCCCCCCCCCCCCCOc1ccccc1CCCOP(=O)(O)OCC[N+](C)(C)C,93.5,92.3%,113%,59.3,14.1,33.4%,67.9%,54.8,85.1,31.6%
CCC(=O)Nc1ccc(-c2nc(-c3cccc(OC)c3)c(-c3ccnc(Br)c3)[nH]2)cc1,76.9,55.1%,67.4%,75.3,49.4,61.4%,56.9%,60.9,40.8,71.2%
CC(=O)OC[C@H]1OC(Sc2sc(C(=O)c3ccc(Cl)cc3)c(N)c2-c2nc3ccccc3s2)[C@H](OC(C)=O)[C@@H](OC(C)=O)[C@@H]1OC(C)=O (stereo not given in full),63.3,75.9%,93.9%,90.3,67.5,93.7%,88.1%,86.4,99.3,90.4%
CCCCCCCNC(=O)CCCNc1ncnc2c1ncn2-c1cccc(C(C)O)c1 (stereo not given),90.7,79.3%,108%,95.9,99.8,96.6%,80.9%,94.5,97.3,92.9%
COc1ccc2cc(C(C)C(=O)Nc3ccc(-c4n[nH]c(=S)n4C4CCCCC4)cc3)ccc2c1 (stereo not given),90.2,95.3%,114%,84.3,43.2,43.4%,64.8%,41.2,78.4,75.5%
CCCCOc1nc2c(C)cccc2cc1-c1cc(-c2ccc(Cl)cc2)nc(-c2ccc(Cl)cc2)c1,110,100%,97.1%,103,103,91.4%,97.4%,101,102,111%
N#Cc1c(-c2ccc(Cl)cc2)nc2c(c(-c3ccccc3)nn2-c2ccccc2)c1-c1ccc(O)cc1,49,65.9%,70.8%,49.9,25.1,56.4%,55.6%,41.9,17.7,52.6%
CCc1ccc2nc(NC(=O)Cc3csc(NC(=O)c4ccco4)n3)sc2c1,85.1,72.6%,81.5%,86.3,79,-17.9% (active),60.4%,91.3,71.6,107%
N[C@@H](Cc1ccccc1)[C@@H](O)C(=O)NCc1ccc(F)cc1,106,103%,104%,119,103,94.9%,95.9%,104,98.5,111%
COc1ccc2c(c1)c(-c1nn3cc(-c4cccs4)nc3s1)cn2C,82.5,78.9%,55.8%,85.6,68.7,44.7%,63%,81.1,97.5,64.5%
CC1(C)C2CC1C1(/C=N/NC(N)=S)C(C2)C(C#N)(C#N)C1(C#N)C#N (stereo not given),89.4,109%,98%,108,98.9,55.5%,-60.7% (active),96.4,81.7,65.4%
CCCCNc1nc(NN2C(=O)c3cccc4cccc(c34)C2=O)nc(-n2cnc3ccccc32)n1,88.7,54.9%,92.7%,97.4,102,60.3%,89.5%,89.4,97.7,107%
